PLCg1 inh = inhibitors of human phospholipase C gamma1. purified PLC-gamma1, fluorogenic substrate, fluorescence. inhibition, % at 12.2 µM. hit rate 0.84% among 370,000. AID 720700
KLK7 zymogen act = proKLK7 (human) activation, primary screen. P49862. purified proKLK7, EDANS-DABCYL substrate fluorescence; 100% is mature enzyme control, 0% vehicle. activation, % at 7 µM. hit rate 0.9% among 370,000. AID 652039;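 active = activation above the mean of all tested compounds plus 3 SD, computed per campaign excluding outliers beyond control limits, cut at about 13% in these data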
Target sequence (P49862 whole entry, looked up): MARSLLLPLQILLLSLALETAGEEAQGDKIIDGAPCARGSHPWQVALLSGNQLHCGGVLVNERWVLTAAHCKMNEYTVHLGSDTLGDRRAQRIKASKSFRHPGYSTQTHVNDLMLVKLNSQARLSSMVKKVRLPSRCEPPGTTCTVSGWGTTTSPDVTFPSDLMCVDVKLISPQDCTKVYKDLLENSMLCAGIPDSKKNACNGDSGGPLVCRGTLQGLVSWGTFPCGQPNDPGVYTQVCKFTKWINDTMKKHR
PLC-beta3 inh = blocks human PLC-beta3 enzyme activity; Q01970; Purified PLC-beta3, fluorogenic substrate, fluorescence; inhibition, % at 12.2 µM; hit rate 0.18% among 370,000; AID 720704; in the data active = inhibition above about 11%;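 also: 0% = median of compound wells on plate and 100% = full blocker control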
ADAM10 inh = ADAM10 inhibition, QFRET primary screen; O14672; recombinant ADAM10, EDANS/DABCYL FRET peptide cleavage, 3 h; inhibition, % at 7 µM; hit rate 0.62% among 370,000; AID 720582;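 active = inhibition above a per-campaign cutoff equal to the mean of compounds falling between control-based bounds plus 3 SD, cut at about 20% in these data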;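 also: 0% = DMSO wells while the 100% control is not disclosed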
ADAM17 inh = inhibitors of human ADAM17; AID 720648; inhibition, % at 6.95 µM; recombinant ADAM17, EDANS/DABCYL FRET peptide cleavage; P78536; hit rate 0.83% among 370,000;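 active = inhibition above the mean of compounds lying between control limits plus 3 SD, set per campaign, cut at about 8.5% in these data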;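 also: 0% = DMSO-only wells as the low control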
PLCgamma1 ctr = PLC-gamma1 inhibition, counter-screen for PLC-beta3 hits; AID 743258; purified PLC-gamma1, fluorogenic substrate, fluorescence; hit rate 3.1% among 3,300; shares compounds with PLCg1 inh; inhibition, % at 12.3 µM
PLCb3 confirm = confirmation of human PLC-beta3 inhibitors; shares compounds with PLCg1 inh; purified PLC-beta3, fluorogenic substrate fluorescence; inhibition, % at 12.3 µM; hit rate 1% among 3,300; AID 743261; in the data active = inhibition above about 11%
Starred values were filed as active, the others as inactive; i = inactive; x = not tested or not shown. Only some compounds are listed: those with a hit (about 2.9% of all), similar ones and a draw of the others. Rule as the data show it, unless noted: active = inhibition above about 9.5%; inactive = the rest.

SMILES | PLCg1 inh | KLK7 zymogen act | PLC-beta3 inh | ADAM10 inh | ADAM17 inh | PLCgamma1 ctr | PLCb3 confirm
CC(C)CN1C(=O)NC(NC(=O)c2cccnc2)(C(F)(F)F)C1=O (stereo unspecified) | 11* | 0 | 7 | 16 | 6 | -5 | 1
Nc1nc(Nc2ccccc2)nc(NCc2ccccc2)c1[N+](=O)[O-] | 2 | 0 | -6 | 16 | 2 | x | x
CN1CCN(S(=O)(=O)c2cccc(C(=O)Oc3ccc(Br)cc3F)c2)CC1 | 11* | 0 | 0 | 5 | 3 | -4 | -1
O=c1c2cc(N3CCOCC3)ccc2[nH]c(=S)n1Cc1cccc(Cl)c1 | -120 | -1 | -155 | -31 | -8 | x | x
Cc1ccccc1NC1=C/C(=N\S(=O)(=O)c2ccc(C(=O)O)cc2)c2ccccc2C1=O | 25* | 1 | 9 | -6 | 0 | 20* | 4
COCC(C)n1c(SCC(=O)Nc2nccs2)nc2ccccc2c1=O (stereo unspecified) | -1 | 0 | -4 | 1 | -1 | x | x
Cn1cc(S(=O)(=O)CC(=O)N2CCc3ccccc32)c2ccccc21 | 18* | 0 | 16* | -2 | 2 | 13* | 15*
O=C(NCc1ccc2c(c1)OCO2)Nc1ccc([N+](=O)[O-])cc1 | 11* | 0 | 0 | -10 | -1 | 3 | 5
CCOC(=O)c1cnc2ccc(C)cc2c1NCCN1CCOCC1 | 11* | -1 | 0 | -19 | 0 | -10 | -4
c1ccc(-c2nnc(SCC3CCCCO3)nc2-c2ccccc2)cc1 (stereo unspecified) | 17* | 0 | 7 | 2 | 6 | -2 | 1
CC(=O)N1CCN(Cc2cc(=O)oc3ccc4ccccc4c23)CC1 | 1 | -1 | -2 | -35 | -3 | x | x
Cc1nnc(N(C)C(=O)c2ccc3c(c2)OCO3)s1 | 2 | -1 | -4 | 8 | 2 | x | x
COc1ccc2nc(NC(=O)C3=NN(c4ccccc4)C(=O)CC3)sc2c1 | -20 | 0 | -26 | 4 | 1 | x | x
Fc1cc(F)cc(NC(=S)NN2CCOCC2)c1 | 11* | 0 | 8 | 13 | 0 | 0 | 0
C#CCN(C[C@H]1[C@H](OC(=O)NCc2ccc(OC)c(OC)c2)[C@H](OC(=O)NCc2ccc(OC)c(OC)c2)C[C@H]2C(=O)N(c3ccccc3)C(=O)[C@@H]12)S(=O)(=O)c1ccc(C)cc1 | 2 | -1 | 2 | 19 | 4 | x | x
Cc1onc(-c2ccc(Cl)cc2)c1-c1ccn(S(=O)(=O)c2cccc(Cl)c2)n1 | 9.8* | 0 | -2 | 4 | 5 | 1 | -6
COc1cccc(NC(=O)[C@@H]2CCC(=O)N2C2OC(=O)c3ccccc32)c1 (stereo partly specified) | 2 | 0 | 1 | -11 | -2 | x | x
COc1ccc2oc(-c3ccccc3)c(C(=O)O)c2c1 | -343 | 6 | i | i | -405 | x | x
COc1cc(S(=O)(=O)Nc2ccc(C)cc2)ccc1NC(=O)c1ccncc1 | 12* | 1 | 7 | 13 | 5 | -4 | 1
Cc1ccc(S(=O)(=O)NCCC(=O)N2CCC(Cc3ccccc3)CC2)cc1 | -4 | 1 | -9 | -9 | 0 | x | x
CCn1nc(C)c(CN2CCN(Cc3ccsc3)C(CCO)C2)c1C (stereo unspecified) | 10* | 0 | -3 | 4 | 6 | 0 | 1
COc1cccc(CNC(=O)COc2cc3c(c4oc(=O)cc(C)c24)CCC(C)(C)O3)c1 | i | -39 | i | i | i | x | x
Cc1cc2nc(CCN(Cc3cccnc3)C(=S)Nc3ccc(F)cc3)[nH]c2cc1C | 12* | 0 | 2 | -1 | 0 | -3 | -6
O=C(O)CCCN1C(=O)/C(=C/C=C/c2ccco2)SC1=S | 23* | 1 | -15 | -10 | -5 | 18* | -15
Cn1cc(/C=N/NC(N)=S)c2ccccc21 | 10* | -1 | 4 | 6 | 3 | 1 | 5
SMILES | PLCg1 inh | KLK7 zymogen act | PLC-beta3 inh | ADAM10 inh | ADAM17 inh | PLCgamma1 ctr | PLCb3 confirm
CCOC(=O)C1CCN(S(=O)(=O)c2cccc(-c3cn4cc(C)ccc4n3)c2)CC1 | -18 | -2 | -16 | -8 | -8 | x | x
O=C(C1CCCN(S(=O)(=O)c2ccccc2)C1)N1CCN(c2ncccn2)CC1 (stereo unspecified) | -50 | 0 | -2 | 0 | -6 | x | x
COC(=O)c1cccc(OC[C@@H](O)CN2CCC(C(O)(c3ccccc3)c3ccccc3)CC2)c1 | 11* | 0 | 9 | 2 | 7 | 7 | -4
CC1(C)c2ccccc2-c2nc3ccccc3cc2C1O (stereo unspecified) | 11* | 1 | -2 | -8 | 4 | -9 | -10
CCCn1c(N)c(N(CCOC)C(=O)c2ccc([N+](=O)[O-])c(C)c2)c(=O)[nH]c1=O | 9.6* | 0 | -2 | 11 | 1 | -4 | -1
CCOC(=O)c1c(S(=O)(=O)NCCc2ccccc2)c(C)n(C)c1C | -1 | 0 | -9 | -6 | -2 | x | x
O=C(CCCOc1ccc(Cl)cc1Cl)Nc1ccccn1 | 1 | 0 | 2 | 12 | 1 | x | x
COc1ccccc1N1CC(C(=O)Nc2ccc(N3CCOCC3)cc2)CC1=O (stereo unspecified) | 11* | 0 | 2 | 3 | 7 | -6 | -3
O=C(CSc1nnc(-c2ccncc2)o1)Nc1nncs1 | -7 | 0 | -13 | 2 | -2 | x | x
COCCCNc1nc2c(c(=O)n(Cc3ccc(OC)cc3)c(=O)n2C)n1C | 10* | 0 | 3 | 7 | 3 | -2 | -10
O=C(NCCc1nc2ccccc2[nH]1)/C(=C/c1ccco1)NC(=O)c1ccco1 | -2 | 0 | -5 | -13 | -2 | x | x
Cc1ccc(COc2coc(CO)cc2=O)cc1 | 8 | 0 | 12* | 8 | 3 | -7 | -3
CCOC(=O)Cc1nnc(NC(=O)CCc2ccccc2)s1 | 11* | 0 | -4 | -9 | -4 | -1 | -10
CS(=O)(=O)N1CCC(C(=O)NCc2ccc(Cl)cc2)CC1 | 12* | 0 | 0 | -2 | 1 | -8 | -3
COc1ccc(C(=O)NC(C(=O)NCC2CCCO2)C(C)C)cc1 (stereo unspecified) | 10* | 0 | 5 | 9 | 2 | -3 | -3
CCOc1ccc(-c2n[nH]c(C)c2Oc2ccccc2OC)c(O)c1 | 9.6* | 0 | 3 | 20 | 8 | -4 | -2
CC(C)(C)NC(=O)CCCCCCCC(=O)NC(C)(C)C | 13* | -1 | 11* | -2 | 5 | -6 | -1
COc1ccc(N2C(=O)C(Cl)=C(Nc3ccccc3OC)C2=O)cc1 | 9.5* | 1 | 13* | 16 | 9 | -2 | -2
Cc1ncc(C[n+]2csc(CCOC(=O)CC3C4CC5CC(C4)CC3C5)c2C)c(N)n1 (stereo unspecified) | 9.8* | 2 | 3 | 11 | 4 | -4 | -1
CCOC(=O)c1nncc(-c2ccccc2)n1 | 4 | 0 | 11* | -2 | 4 | -6 | -2

Screening results deposited in PubChem BioAssay by The Scripps Research Institute Molecular Screening Center.
